Sampled rows, rich in hits. Any-hit rate of the full collection: about 4.7%.
ATXN2 expr inh – inhibitors of ATXN2 expression; HEK-293 ATXN2-luciferase reporter, luminescence, 24 h; Potency, µM (highest dose often 57 µM), without a hit: at the top dose activity change, negative = inhibition, actives largely listed as inhibitors; hit rate 0.72% among 360,000; further: potency means the concentration at half of the fitted maximal effect; on the % scale 0 is the no-effect control and ±100 the full control effect; nearly all actives have a fitted effect of over 55% in size
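ATXN2-luciferase reporter cells (luciferase flanked by upstream and downstream ATXN2 gene portions) were treated 24 h at 37 °C with compounds at up to 57 uM. SteadyGlo luminescence gave expression; GF-AFC fluorescence gave viability.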
D3 antag – D3 dopamine receptor (human) antagonism; P35462; D3R cells, DiscoveRx beta-arrestin luminescence, antagonist mode; hits give low values; max response, negative = inhibition, %; hit rate 2.5% among 360,000; AID 652054; in the data active means max response below about -50%; inconclusive means no clear call, values can overlap the other calls; further: on the % scale 0 is the no-effect control and ±100 the full control effect
Target sequence (P35462 whole entry, looked up): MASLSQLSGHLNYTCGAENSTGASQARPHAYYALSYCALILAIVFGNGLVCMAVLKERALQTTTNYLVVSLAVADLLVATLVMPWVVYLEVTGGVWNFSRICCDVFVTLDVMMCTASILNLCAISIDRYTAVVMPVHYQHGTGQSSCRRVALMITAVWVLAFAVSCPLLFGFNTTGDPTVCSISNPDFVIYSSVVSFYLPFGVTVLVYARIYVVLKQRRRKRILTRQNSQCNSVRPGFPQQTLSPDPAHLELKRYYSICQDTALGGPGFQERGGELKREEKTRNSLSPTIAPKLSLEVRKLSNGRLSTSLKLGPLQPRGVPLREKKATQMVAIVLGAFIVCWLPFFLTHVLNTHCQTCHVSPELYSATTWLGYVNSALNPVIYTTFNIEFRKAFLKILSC
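Cells plated overnight at 1500 cells/well, then exposed to library compounds with dopamine controls for 90 minutes at 37 degrees C. DiscoveRx reagent added for 30–60 minutes at room temperature; luminescence read, quantitative HTS format.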
S2 tox – viability counter-screen for ATXN expression inhibitors. hit rate 0.49% among 400,000. Potency, µM (highest dose often 56.7 µM), actives largely listed as cytotoxic. S2 cells (HEK-293 line with an ATXN2-luciferase reporter) viability, CellTiter-Fluor protease fluorescence, 24 h. AID 651635; further: potency means the concentration at half of the fitted maximal effect; nearly all actives have a fitted effect of over 40% in size
HepG2 tox-1 – kills HepG2 cells in TGF-b inhibitor counter-screen. HepG2 CAGA-GFP viability, ATP luminescence, 18 h. Potency, µM (series often up to 46.1 µM), for inactives: at the top dose activity change, negative = cytotoxicity, most hits filed as cytotoxic. hit rate 0.76% among 410,000. AID 588856; further: potency means the concentration at half of the fitted maximal effect
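HepG2 CAGA-GFP cells (1000/well, DMEM with 1% FBS) received compound, then TGF-beta at 500 pg/mL final, and were incubated 18 hours at 37 degrees C. Viability was read by CellTiter-Glo luminescence. Media-only wells were set as complete cell-killing and DMSO as no toxicity.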
TGFb inhibitor – blocks TGF-b signaling. AID 588855. Potency, µM (titrated, usually from 46.1 µM), inactives show at the top dose activity, negative = inhibition, hits mostly inhibitors. hit rate 1.2% among 410,000. HepG2 CAGA-GFP TGF-b/SMAD3 reporter, GFP fluorescence, 18 h; TGF-beta stimulated, 500 pg/mL final; further: potency means the concentration at half of the fitted maximal effect; on the % scale 0 is the no-effect control and ±100 the full control effect; nearly all actives have a fitted effect of over 65% in size
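First, reporter cells (HEPG2 CAGA-GFP) rested 2 h at 37 degrees C. Next, compounds were pinned in and TGF-beta added to 500 pg/mL final. After 18 h, GFP was imaged per cell and summed per well.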
D3 ag – agonists of human D3 dopamine receptor | max activation, % | D3R DiscoveRx beta-arrestin cells, luminescence, 90 min | P35462 | AID 652048 | hit rate 0.58% among 410,000; in the data active means max activation above about 30%; further: 0% is about no effect
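Cells at 1500/well, incubated overnight, then treated with pinned compounds (dopamine as control) for 90 min at 37 degrees C. DiscoveRx reagent added for 30 - 60 minutes at room temperature; luminescence read.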
TGFb CAGA inh – confirmation of TGF-b signaling inhibitors in HepG2 reporter cells. shares compounds with TGFb inhibitor. HepG2 CAGA-GFP TGF-b reporter, GFP fluorescence, 18 h; cells stimulated with TGF-beta, 500 pg/mL. Potency, µM (highest dose often 46.1 µM), for the others: top-dose activity, negative = inhibition, hits mostly inhibitors. hit rate 63% among 1,600. AID 720534; further: potency means the concentration at half of the fitted maximal effect; on the % scale 0 is the no-effect control and ±100 the full control effect; nearly all actives have a fitted effect of over 65% in size
HepG2 tox-2 – HepG2 cytotoxicity, TGF-b inhibitor counterscreen; shares compounds with TGFb inhibitor; hit rate 27% among 1,600; Potency, µM (highest dose often 46.1 µM), inactives show top-dose activity, negative = cytotoxicity, most hits filed as inhibitors; HepG2 CAGA-GFP viability, ATP luminescence, 18 h; cells stimulated with TGF-beta, 500 pg/mL; further: potency means the concentration at half of the fitted maximal effect; on the % scale 0 is the no-effect control and ±100 the full control effect; nearly all actives have a fitted effect of over 70% in size
CCL64 TGFb inh – TGF-b inhibition, CCL64 orthogonal assay; CCL64 CAGA-GFP reporter, TGF-b stimulated, GFP fluorescence, 18 h; shares compounds with TGFb inhibitor; Potency, µM (series often up to 46.1 µM), for inactives: at the highest dose activity, negative = inhibition, usual class: inhibitors; hit rate 41% among 1,600; AID 720536; further: potency means the concentration at half of the fitted maximal effect; nearly all actives have a fitted effect of over 65% in size
COP TGFb inh – validation of TGF-b inhibitors in HepG2 COP promoter reporter | shares compounds with TGFb inhibitor | HepG2 COP-GFP TGF-b reporter, GFP fluorescence, 18 h; cells stimulated by added recombinant TGF-beta | Potency, µM (series often up to 46.1 µM), inactives show top-dose activity, negative = inhibition, actives largely listed as inhibitors | hit rate 3% among 1,600 | AID 720537; further: potency means the concentration at half of the fitted maximal effect; nearly all actives have a fitted effect of over 70% in size
* hit, by the source's call; i = inactive; ? = inconclusive; nt = not tested or not shown; [ ] = remark or other dose. Unless noted, the call rests on the fitted dose curve; in most records, active means well fitted curve in the direction sought with a large enough effect; inconclusive means small, poorly fitted or top-dose-only effect, or another doubt; inactive means no such curve, though single readings can be large; an effect the other way counts as inactive or inconclusive.

SMILES	ATXN2 expr inh	D3 antag	S2 tox	HepG2 tox-1	TGFb inhibitor	D3 ag	TGFb CAGA inh	HepG2 tox-2	CCL64 TGFb inh	COP TGFb inh
O=C(N/N=C/c1cccc2nccnc12)c1ccccc1O	?	-15	i	-19%	-6%	-3	nt	nt	nt	nt
O=C(CSc1cccc[n+]1[O-])Nc1ccccc1Oc1ccccc1	-43%	?	i	-22%	?	-10	-10%	6%	4%	-4%
NC1=N[C@H]2[C@H](CS[C@H]2CCCCC(=O)O)N1	12%[25.6 µM]	nt	nt	nt	nt	nt	nt	nt	nt	nt
COC(=O)c1ccc(OC)c(CN2CCCN(Cc3ccc(C)cc3)S2(=O)=O)c1	nt	nt	nt	0%	-10%	6	nt	nt	nt	nt
COc1cc(O)cc(O)c1C(=O)/C=C/c1ccccc1	?	0	?	-29%	14µM*	-32	21µM*	?	?	21%
Cc1ccc(C)c(CN2C[C@H](Sc3nc4ccccc4[nH]3)C[C@H]2C(=O)N2CCCN(C)CC2)c1	nt	nt	i	nt	nt	nt	nt	nt	nt	nt
O=C(Nc1cc(S(=O)(=O)N2CCCCC2)ccc1O)c1ccccc1NS(=O)(=O)c1ccc(F)cc1	?	-2	i	-32%	18µM*	4	16µM*	?	?	74%
COc1ccc(-c2nc(NC(=O)C3CC(=O)N(c4ccc5c(c4)OCCO5)C3)sc2C)cc1 (centres undefined)	13µM*	1	?	-1%	11µM*	15	6.5µM*	?	?	31%
CN(C(=S)NC(=O)c1ccccc1Br)C1CCCCC1	-13%	-27	i	-23%	?	-16	-20%	-13%	9%	2%
CC(NC(=O)CC(c1ccccc1)c1cc(Cl)ccc1O)c1ccccc1 (centres undefined)	-1%	4	?	-1%	16µM*	1	?	23µM*	18µM*	57%
Cc1ccccc1CNC(=O)c1ccccc1NC(=O)c1nsc2ccccc12	nt	nt	nt	-1%	1%	-10	nt	nt	nt	nt
CCOc1ccc(CCN2C(=S)N([C@@H](CC(C)C)CN3CCC[C@@H]3CN3C(=S)NC[C@@H]3Cc3ccccc3)C[C@@H]2Cc2ccc(O)cc2)cc1	-23%	-2	i	-16%	7.9µM*	-4	?	?	?	27%
CC(C)C[C@@H](CN1CCCC1CN1C(=S)NC[C@@H]1Cc1ccc(O)cc1)N1C[C@H](Cc2ccccc2)N(CCc2ccccc2)C1=S (some centres undefined)	-20%	-29	i	-60%	?	-20	?	-20%	?	27%
Cc1[nH]n(-c2ccccc2)c(=S)c1C=NCCCN=Cc1c(C)[nH]n(-c2ccccc2)c1=S	?	-25	?	-40%	0.56µM*	-4	-4%	-3%	-18%	8%
NC(=O)CC(NC(=O)Cc1cccc2ccccc12)c1ccc(N2CCC(Br)CC2)c([N+](=O)[O-])c1 (centres undefined)	?	?	?	-28%	13µM*	-26	?	-12%	?	-5%
CS(=O)(=O)N(CC(=O)N/N=C/c1cccc2c1OCCO2)c1ccccc1Br	2%	-3	i	7%	-1%	2	nt	nt	nt	nt
COc1ccc(CC2S/C(=N/N=C/c3ccc(O)cc3)NC2=O)cc1 (centres undefined)	4%	-6	i	20%	35%	-16	nt	nt	nt	nt
CC(=O)c1cccc(N=c2scc(-c3ccc(S(=O)(=O)N4CCOCC4)cc3)n2CCO)c1	-38%	-10	i	-37%	?	19	1%	-29%	?	8%
COc1cc(=O)n2c(c1C(=O)N(C)Cc1nonc1C)CCN(Cc1cc(F)ccc1F)CC2	nt	nt	i	nt	nt	nt	nt	nt	nt	nt
COc1cc2c(cc1OC)CN(C(=O)[C@H](C)N[C@@H](CCc1ccccc1)C(=O)O)[C@H](C(=O)O)C2	10%	nt	i	nt	nt	nt	nt	nt	nt	nt
C[C@H](CO)N1C[C@H](C)[C@@H](CN(C)Cc2ccccc2)Oc2c(NC(=O)Cc3ccccc3)cccc2C1=O	?	55	?	-33%	?	-3	nt	nt	nt	nt
O=c1c2cn[nH]c2nc(SCc2ccccc2F)n1-c1ccc(Br)cc1	-34%	3	i	16µM*	10µM*	0	?	?	?	77%
CCOc1ccc(N(CC(=O)Nc2ccccc2OCC)S(=O)(=O)c2c(C)noc2C)cc1	nt	-21	i	-12%	5µM*	-13	6.5µM*	8%	4.1µM*	-19%
O=C(Nc1ccc(F)cc1)Nc1ccc(N2CCCC2)c(S(=O)(=O)Nc2ccccc2Cl)c1	?	-15	?	-4%	4µM*	19	4.1µM*	7.3µM*	5.8µM*	109%
Cc1ccc(N(Cc2cccs2)C(=O)c2ccccc2Cl)cc1	-9%	nt	?	-10%	?	4	nt	nt	nt	nt

Screening data as filed in PubChem.
